Records with an inconclusive call do not appear. Entries that show only a call come without a potency. A number with no mark means an inactive call. Calls of active or inactive are those of the source. The call rests on the fitted dose curve; in most records, active means well fitted inhibition curve with a large enough effect; inconclusive means small, poorly fitted or top-dose-only effect; inactive means flat fitted curve, though single readings scatter.
What follows are compounds tested against Luciferin 4-monooxygenase (Photinus pyralis) (UniProt P08659) (assay: Counterscreen Assay for Enhancers of SMN2 Splice Variant Expression: Interaction with Luciferase Reporter). Details: purified firefly luciferase, luminescence, 5 min; series mostly up to 40.3 µM.
Luciferin 4-monooxygenase (Photinus pyralis), sequence (P08659 whole entry, looked up, canonical isoform): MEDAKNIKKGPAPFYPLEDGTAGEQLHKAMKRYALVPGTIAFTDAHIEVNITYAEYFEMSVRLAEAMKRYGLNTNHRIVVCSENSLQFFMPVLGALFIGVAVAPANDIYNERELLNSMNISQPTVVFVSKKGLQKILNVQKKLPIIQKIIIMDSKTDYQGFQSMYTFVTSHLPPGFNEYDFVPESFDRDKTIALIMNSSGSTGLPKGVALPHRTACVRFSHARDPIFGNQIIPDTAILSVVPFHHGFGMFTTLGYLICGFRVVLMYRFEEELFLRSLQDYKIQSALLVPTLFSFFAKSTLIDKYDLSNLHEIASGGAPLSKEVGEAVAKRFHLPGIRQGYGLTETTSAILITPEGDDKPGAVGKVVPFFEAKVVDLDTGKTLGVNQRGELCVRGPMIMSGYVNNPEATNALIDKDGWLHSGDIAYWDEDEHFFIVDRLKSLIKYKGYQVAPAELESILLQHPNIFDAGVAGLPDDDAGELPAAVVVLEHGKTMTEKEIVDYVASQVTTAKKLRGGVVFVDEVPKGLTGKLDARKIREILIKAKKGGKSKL
Excerpt: NIH Chemical Genomics Center [NCGC] NIH Molecular Libraries Probe Production centers Network [MLPCN] MLPCN Grant: R03 MH084179-01 Assay Submitter (PI): Elliot Androphy NCGC Assay Overview: Spinal muscular atrophy (SMA) is caused by insufficient levels of the survival motor neuron protein SMN. The SMN locus on chromosome 5q13 contains two inverted copies of SMN called SMN1 and SMN2 which are 99% identical at the amino acid level. SMN1 is a fully functional protein and SMN2 skips exon 7 90% of the time. Skipping of exon 7 produces non-functional protein product. 10% of the SMN2 protein includes exon 7 and is fully functional. In the SMA disease state, mutations in the SMN1 locus are the cause of the disease state. Because only 10% of SMN2 is of the fully functional form, it is not sufficient to overcome the deficiency produced by the loss of the SMN1 product. A therapy that either increases the amount of SMN2 product made increases the inclusion of exon 7 has been proposed for the treatment of SMA. We have designed an assay to identify small molecules that can increase the amount of functional SMN2 product by appending a luciferase reporter gene after the native SMN2 gene, such that inclusion of exon 7 in the expressed product places the luciferase sequence in frame, thus generating functional luciferase enzyme. One potential source of false positives in the primary screening assay is stabilization of the reporter luciferase via direct binding. This assay attempts to identify such compounds by screening directly for luciferase activity in the absence of the cellular system.
NCGC Assay Protocol Summary: The primary screen utilizes a luciferase reporter gene assay, combining the promoter and splicing based cassettes in tandem with the major portion of the native SMN1 cDNA, and then transfected into HEK293 cells. Compounds that modulate luciferase signal presumably modulate expression of […]. In this assay, we utilize purified firefly luciferase in lieu of a cellular reporter to identify compounds interacting directly with luciferase in the primary screen. Sequence, Parameter, Value, Description (1) Reagent, 2.5 uL, Enzyme in buffer (note A) (2) Compound, 23 nL, From stock solutions (3) Time, 5 minutes, Room temp (4) Reagent#2.5 ul, Luciferase detection reagent (note B) (5) Detector, 1 sec integrate, Luminescent read on Viewlux (note C) Sigma enzyme (1 mg) considered to be MW 61,000 diluted in 357 ul assay buffer to 50 uM stock. A - Enzyme and buffer consists of 50 mM Tris-acetate pH 7.6, 10 mM Mg acetate 0.05% BSA, 0.01% Tween and 5 nM firefly luciferase B - Detection reagent = britelite plus diluted 1:10 in PBS C - Viewlux settings were 1 second integration medium sensitivity Keywords: Spinal muscular atrophy, SMA, SMN2, high throughput screening, MLSMR, MLPCN, NIH Roadmap, qHTS and NCGC
In the case of `O=c1cc(N2CCN(c3cccc(Cl)c3)CC2)[nH]c(=O)n1C1CCCCC1`, the activity change, negative = inhibition is reported as -4.08% [at 48.7 pM].
`CC(C)Nc1nc(-c2ccccc2)nnc1-c1ccccc1` was tested, and the Potency was “inactive”.
For `O=C(Nc1nc(-c2ccc3ccccc3c2)cs1)C1CCN(S(=O)(=O)c2cccs2)CC1`, the Potency was “inactive”.
In the case of `CC1CN(c2nc(-c3ccc(Br)cc3)nnc2-c2ccccc2)CC(C)N1` (centres undefined), the Potency is reported as “inactive”.
In the case of `c1ccc(-c2nnc(-c3ccccc3)c(-c3c[nH]c4ccccc34)n2)cc1`, the Potency is reported as “inactive”.
In the case of `OCCCNc1nc(-c2ccc(Cl)cc2)nnc1-c1ccccc1`, the Potency is reported as “inactive”.
`COc1ccc(-c2csc(N3CCC(c4ccccc4)CC3)n2)cc1` was tested, and the Potency was “inactive”.
For `COc1c(C)c2c(c(O)c1C/C=C(\C)CCC(=O)O)C(=O)OC2`, the Potency was “inactive”.
With `Cc1nnc(-c2ccccc2)[nH]c1=O` the Potency was “inactive”.
For `CCCc1sc(N2CCCC(C(N)=O)C2)nc1-c1ccccc1` (centres undefined), the Potency was “inactive”.
`Cc1ccc(-c2csc(N3CCC(NS(=O)(=O)c4ccc5c(c4)OCCO5)CC3)n2)cc1` was tested, and the Potency was “inactive”.
`CN(C)CCCN(C(=O)c1cccs1)c1nc(-c2ccccc2)cs1` was tested, and the Potency was “inactive”.
`O=C(Nc1ccc([N+](=O)[O-])cc1Cl)c1cc(Cl)ccc1O` was tested, and the Potency was 0.794 µM (active).
In the case of `Brc1ccc(-c2nnc(-c3ccccc3)c(N3CCSCC3)n2)cc1`, the Potency is reported as 10 µM (active).
With `O=C(NCCc1cn2ccsc2n1)c1cccs1` the activity change, negative = inhibition was -9.66% [at 48.7 pM].
For `O=C(O)c1cccc(COc2ccc(CO)cc2Cl)c1`, the Potency was 7.08 µM (active).
With `OCCCNc1nc(-c2ccc(Cl)cc2)nnc1-c1ccc(Br)cc1` the Potency was “inactive”.
Work on `FC(F)C(F)(F)C1=CC(c2cccs2)=NCCN1` yielded an activity change, negative = inhibition of -4.71% [at 48.7 pM].
`N#C/C(=C\Nc1ccccc1SC(F)(F)F)c1nc(-c2ccc(Cl)cc2)cs1` gave an activity change, negative = inhibition of 19.5% [at 48.7 pM].
For `O=C(NCCCNCCCNC(=O)c1ccccn1)c1ccccn1`, the activity change, negative = inhibition was -6.78% [at 48.7 pM].
In the case of `Clc1ccc(-c2nnc(-c3ccccc3)nc2N2CCSCC2)cc1`, the Potency is reported as 11.2 µM (active).
In the case of `CC(/C=C/C(=O)NO)=C\[C@@H](C)C(=O)c1ccc(N(C)C)cc1`, the Potency is reported as “inactive”.
With `COc1nc(-c2ccc(Cl)cc2)nnc1C` the Potency was “inactive”.
`Cc1[nH]c2ccccc2c1-c1nc(-c2ccc(Cl)cc2)nnc1-c1ccccc1` was tested, and the Potency was “inactive”.
